This passage reports growth results from PubChem BioAssay (NCI).

Test systems include HCT-15 colon; HT29 colon; SNB-75 CNS; SNB-19 CNS; U251 CNS; PC-3 prostate; SK-MEL-5 melanoma; UACC-62 melanoma; LOX IMVI melanoma; SK-MEL-28 melanoma; SK-MEL-2 melanoma; EKVX NSCLC; SN12C renal; UO-31 renal; TK-10 renal; ACHN renal; CAKI-1 renal; CCRF-CEM leukemia; MOLT-4 leukemia.
Assay in all cases: NCI-60 one-dose screen, 48 h (100 = growth as untreated, 0 = no growth, -100 = all killed)
What all share (settings): 10 µM unless noted

The panel holds about 83,000 compounds, 20% with a hit somewhere; the sample as a whole holds those more often.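 Activity criterion: percent growth below 10, measured after cells in 96-well plates were exposed to a single compound concentration for 48 hours.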 Values without a mark were called inactive. Activity calls are given as the source filed them.

In the case of `C=C1C(=O)O[C@H]2[C@H]1CC/C(CNC(=O)C(C)c1ccc(CC(C)C)cc1)=C\CC[C@@]1(C)O[C@@H]21` (some centres not stated), the growth is -55.7% (active) in the test with HCT-15 colon; -52.4% (active) with HT29 colon; 64.5% with SNB-75 CNS; 48.9% in the test with SNB-19 CNS; 45.2% with U251 CNS; 16.6% in the test on PC-3 prostate. In addition, the growth in the test on SK-MEL-5 melanoma was 61.3%; with UACC-62 melanoma, -27.2% (active); with LOX IMVI melanoma, -80.3% (active); with SK-MEL-28 melanoma, -76.9% (active); with SK-MEL-2 melanoma it was 32.9%; in the test on EKVX NSCLC, 0% (active). The growth with SN12C renal was -0.803% (active); with UO-31 renal, -99.7% (active); in the test with TK-10 renal it was -61% (active); in the test with ACHN renal it was -95.9% (active); in the test on CAKI-1 renal, -7.71% (active); with CCRF-CEM leukemia it was -1.13% (active). The growth with MOLT-4 leukemia was 0.34% (active).

In the case of `O=S(=O)(NCCNc1nccc(-c2c(-c3cccc(O)c3)nc3occn23)n1)c1ccc(C(F)(F)F)cc1`, the growth is 108% in the test on HCT-15 colon; 72.9% in the test on HT29 colon; 92.5% in the test with SNB-75 CNS; 115% with SNB-19 CNS; 104% in the test with U251 CNS; 99.7% in the test on PC-3 prostate. Also, the growth in the test with SK-MEL-5 melanoma was 55.7%; in the test on UACC-62 melanoma it was 26.7%; in the test with LOX IMVI melanoma it was 75.1%; in the test with SK-MEL-28 melanoma, 58.3%; with SK-MEL-2 melanoma it was 93.7%; with EKVX NSCLC it was 105%. For the same molecule, the growth is 102% in the test on SN12C renal; 93.9% in the test with UO-31 renal; 137% with TK-10 renal; 84.4% in the test on ACHN renal; 69.6% with CAKI-1 renal; 106% in the test with CCRF-CEM leukemia. For the same molecule, the growth with MOLT-4 leukemia was 111%.

Regarding `C=CC(=O)N[C@@H](/C=C/C(=O)OCC)Cc1ccc(-c2cc(Cl)cc(Cl)c2)cc1`, the growth is 15.2% in the test on HCT-15 colon; 20.3% with HT29 colon; 40.3% with SNB-75 CNS; 33.9% in the test on SNB-19 CNS; 20.2% in the test on U251 CNS; 16.9% in the test on PC-3 prostate. Besides, the growth is -88.2% (active) in the test with SK-MEL-5 melanoma; 9% (active) in the test on UACC-62 melanoma; 36.6% in the test on LOX IMVI melanoma; 39.8% in the test on SK-MEL-28 melanoma; 14.1% with SK-MEL-2 melanoma; 20% in the test with EKVX NSCLC. Further, the growth was 3.95% (active) with SN12C renal; 14.2% in the test on UO-31 renal; 6.04% (active) in the test on TK-10 renal; 26.7% in the test with ACHN renal; 35.9% with CAKI-1 renal; 17.2% with CCRF-CEM leukemia. Also, in the test with MOLT-4 leukemia, the growth was 1.95% (active).

As to `CCCCCCNC(=O)Nc1ccc2cc3ccc(NC(=O)NCCCCCC)cc3nc2c1`, the growth with HCT-15 colon was 88.7%; in the test on HT29 colon, 20.2%; with SNB-75 CNS it was -16.3% (active); in the test with SNB-19 CNS, -47.9% (active); in the test on U251 CNS, -89.1% (active); with PC-3 prostate, 21.5%. Further, the growth with SK-MEL-5 melanoma was 3.38% (active); in the test on UACC-62 melanoma, -79% (active); in the test with LOX IMVI melanoma it was -79.7% (active); in the test with SK-MEL-28 melanoma, -65.4% (active); with SK-MEL-2 melanoma, 11.3%; with EKVX NSCLC, 48.7%. Further, the growth is -72.7% (active) in the test with SN12C renal; 94.2% with UO-31 renal; 97.8% with TK-10 renal; 96.7% in the test with ACHN renal; 71.4% in the test with CAKI-1 renal; 0.631% (active) with CCRF-CEM leukemia. For the same molecule, in the test on MOLT-4 leukemia, the growth was -45% (active).

Take `CC(=O)N1c2ccccc2NC2=C(C(=O)NC2(C)C)C1c1ccco1` (configuration not stated): the growth in the test with HCT-15 colon was 93.1%; in the test with HT29 colon, 92.5%; in the test with SNB-75 CNS, 73.5%; with SNB-19 CNS it was 81.2%; with U251 CNS it was 96.5%; with PC-3 prostate it was 54.6%. In addition, the growth in the test on SK-MEL-5 melanoma is 64.6%; in the test on UACC-62 melanoma, 66.5%; in the test on LOX IMVI melanoma, 86.4%; with SK-MEL-28 melanoma, 75.2%; with SK-MEL-2 melanoma, 84.2%; in the test on EKVX NSCLC, 95.8%. The growth with SN12C renal is 99.1%; in the test on UO-31 renal, 85.2%; in the test on TK-10 renal, 98.4%; in the test on ACHN renal, 107%; with CAKI-1 renal, 90.3%; in the test with CCRF-CEM leukemia, 80.6%. In addition, the growth with MOLT-4 leukemia was 96.5%.

For the molecule `COc1ccc(N2CCN(c3ccc(NC4=C(Cl)C(=O)c5ncccc5C4=O)cc3)CC2)cc1`, the growth in the test with HCT-15 colon was 40.9%; in the test on HT29 colon it was 49.9%; in the test with SNB-75 CNS, 52.8%; in the test on SNB-19 CNS, 29.4%; in the test on U251 CNS, 26.7%; in the test on PC-3 prostate, 53%. In addition, the growth is 50.5% with SK-MEL-5 melanoma; 34.1% with UACC-62 melanoma; 35.3% in the test on LOX IMVI melanoma; 71% in the test with SK-MEL-28 melanoma; 71.8% in the test with SK-MEL-2 melanoma; 78.8% in the test with EKVX NSCLC. Besides, the growth in the test on SN12C renal is 45.5%; in the test on UO-31 renal, 46.2%; with TK-10 renal, 74.8%; in the test on ACHN renal, 67.3%; in the test on CAKI-1 renal it was 61.1%; in the test on CCRF-CEM leukemia it was 24.6%. Further, in the test on MOLT-4 leukemia, the growth was 53.3%.

On to `O=C1Nc2ccc(F)cc2/C1=C\c1c(-c2ccccc2)nc2ccccn12`, for which the growth was 51.9% with HCT-15 colon; 52.1% with HT29 colon; 61.6% in the test on SNB-75 CNS; 75.4% in the test with SNB-19 CNS; 82.7% in the test with U251 CNS; 67.5% with PC-3 prostate. The growth in the test with SK-MEL-5 melanoma is 61.5%; with UACC-62 melanoma it was 60.7%; in the test on LOX IMVI melanoma, 64.1%; with SK-MEL-28 melanoma, 85.1%; with SK-MEL-2 melanoma, 63.7%; in the test on EKVX NSCLC, 61.8%. For the same molecule, the growth in the test with SN12C renal was 80.4%; in the test on UO-31 renal, 46.6%; in the test on TK-10 renal, 81%; in the test with ACHN renal it was 53.4%; in the test with CAKI-1 renal, 34.3%; in the test with CCRF-CEM leukemia, 57.7%. Further, the growth in the test with MOLT-4 leukemia is 51%.

Turning to `COc1cccc(-c2ccc3c(c2)NC(=O)/C3=C\c2ccc[nH]2)c1`, the growth in the test with HCT-15 colon is 20.7%; in the test with HT29 colon it was 23.6%; with SNB-75 CNS, 44%; in the test with SNB-19 CNS it was 81.6%; in the test on U251 CNS it was 83.5%; in the test with PC-3 prostate, 70.1%. The growth in the test with SK-MEL-5 melanoma was 11%; with UACC-62 melanoma, 44.3%; with LOX IMVI melanoma, 50.5%; with SK-MEL-28 melanoma, 70.7%; in the test with SK-MEL-2 melanoma, 52.7%; in the test on EKVX NSCLC it was 26.1%. In addition, the growth with SN12C renal was 69.2%; in the test with UO-31 renal, 52.7%; in the test with TK-10 renal, 27.1%; with ACHN renal it was 40.2%; in the test with CAKI-1 renal it was 28.3%; with CCRF-CEM leukemia it was 19%. In addition, in the test with MOLT-4 leukemia, the growth was 34.4%.
